Assay [1] is described as follows: ATG_CRE_CIS: Attagene CIS-FACTORIAL HepG2 Assay for human cAMP Responsive Element (CRE) binding protein 3 (AID 2282926). To be noted: HepG2 CRE cis-reporter, Attagene multiplexed mRNA; actives raise or lower the signal. In outline:
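Liver-derived HepG2, transfected with a CRE-containing reporter panel, exposed 24 h; transcript levels sized and quantified by capillary electrophoresis of labelled amplicons; signal changes either way referenced to vehicle.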

Assay [2] has as its target CCAAT/enhancer-binding protein beta (Homo sapiens) (UniProt P17676). Nature of the assay: ATG_C_EBP_CIS: Attagene CIS-FACTORIAL HepG2 Assay for human CCAAT/Enhancer Binding Protein (C/EBP) beta (AID 2282927). To be noted: HepG2 Attagene cis-factorial transcription factor reporter; actives raise or lower the signal. In short, it runs like this:
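Chemical-treated HepG2 cells (24 h) bearing cis-regulated reporter constructs were processed for total RNA, then reverse transcription, PCR amplification, fluorescent primer extension and fragment analysis; gain- and loss-of-signal were fitted against DMSO.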

Assay [3] is described as follows: ATG_CMV_CIS: Attagene CIS-FACTORIAL HepG2 Assay for human CMV (Internal Marker) (AID 2282928).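 Also: endpoint acts as a background internal control marker rather than a target.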 To be noted: HepG2 CMV promoter reporter, transcription factor profiling; actives raise or lower the signal. In short, it runs like this: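 Bidirectional fits against DMSO are applied to reporter mRNA, read by RT-PCR with capillary electrophoresis, from HepG2 cells exposed 24 h. The endpoint serves as an internal CMV background marker within the cis-factorial reporter panel.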

A short description of assay [4]: ATG_DR4_LXR_CIS: Attagene CIS-FACTORIAL HepG2 Assay for human Liver X Receptor (LXR), DR4 submotif (AID 2282929). The settings on record: HepG2 Attagene DR4 cis-reporter, mRNA transcription; actives raise or lower the signal. In outline: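 After transient transfection with multiplexed cis-promoter reporter units, HepG2 cells received test chemicals for 24 h. Reporter mRNA induction, detected by fluorescence after RT-PCR and capillary electrophoresis, was scored relative to DMSO.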

Assay [5] addresses Aryl hydrocarbon receptor (Homo sapiens) (UniProt P35869). Put plainly: ATG_Ahr_CIS: Attagene CIS-FACTORIAL HepG2 Assay for human Aryl Hydrocarbon Receptor (Ahr) (AID 2282930). To be noted: HepG2 AhR cis-factorial reporter transcription; actives raise or lower the signal. In outline: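 Following 24 h of chemical dosing, transfected HepG2 liver cells with cis-driven reporter units were lysed for RNA; reporter mRNA was quantified via RT-PCR and capillary electrophoresis, and responses fitted bidirectionally from DMSO.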

Assay [6] is described as follows: ATG_AP_1_CIS: Attagene CIS-FACTORIAL HepG2 Assay for human Activator Protein 1 (AP-1) (AID 2282931). To be noted: HepG2 Attagene cis-factorial AP-1 reporter mRNA; actives raise or lower the signal. In short, it runs like this: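 After 24 h incubation with test chemical, RNA from transfected HepG2 cells was reverse-transcribed, amplified, fluorescently labelled and digested before capillary electrophoresis. Reporters were driven by cis-regulatory promoters; activity fitted bidirectionally versus DMSO.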

Assay [7] is described as follows: ATG_AP_2_CIS: Attagene CIS-FACTORIAL HepG2 Assay for human Activator Protein 2 (AP-2) (AID 2282932). The settings on record: HepG2 AP-2 cis-reporter, Attagene transcription factor profiling; actives raise or lower the signal. In outline: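 Cells (HepG2) transfected with promoter-driven reporter constructs, treated 24 h. Total RNA reverse-transcribed, reporter cDNA PCR-amplified, FAM-labelled by primer extension, digested, resolved by capillary electrophoresis. Activity fitted both directions versus DMSO.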

Assay [8] can be described thus: ATG_BRE_CIS: Attagene CIS-FACTORIAL HepG2 Assay for human Bone Morphogenetic Protein (BMP) Response Element (BRE) (AID 2282933). To be noted: HepG2 BMP response element reporter, Attagene transcription factor profiling; actives raise or lower the signal. In outline:
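Multiplexed cis-reporter assay, HepG2, 24 h exposure. mRNA from reporter units quantified via RT-PCR/CE; DMSO baseline; bidirectional curve fit.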

In assay [9] the target is Transcription factor E2F1 (Homo sapiens) (UniProt Q01094). Put plainly: ATG_E2F_CIS: Attagene CIS-FACTORIAL HepG2 Assay for human E2F Transcription Factor 1 (AID 2282935). To be noted: HepG2 Attagene cis-reporter, E2F reporter RNA transcripts; actives raise or lower the signal. In short, it runs like this: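 First, HepG2 cells were transfected with reporter transcription units. Next, they were dosed for 24 h. Then RNA was isolated, converted to cDNA, PCR-amplified, FAM-labeled, HpaI-digested and analyzed by capillary electrophoresis.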

A short description of assay [10]: ATG_E_Box_CIS: Attagene CIS-FACTORIAL HepG2 Assay for human Enhancer Box (E-box) (AID 2282936). To be noted: HepG2 E-box cis-reporter transcription, actives raise or lower the signal. In short, it runs like this:
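Endogenous transcription factor activity was sensed in human HepG2 liver cells through transfected cis-promoter reporter units. After 24 h of dosing, total RNA was reverse-transcribed and reporter cDNA resolved by capillary electrophoresis.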

The text below walks through data of PubChem BioAssay (EPA / NIEHS).

Structures are written as SMILES. Calls of active or inactive are those of the source. The calls were made as follows: active = hit-call score of the fitted dose curve at least 0.9, where 1 is the maximum; inactive = score below 0.9.

CCAAT/enhancer-binding protein beta (Homo sapiens), sequence (P17676 whole entry, looked up, the tested form may be a part): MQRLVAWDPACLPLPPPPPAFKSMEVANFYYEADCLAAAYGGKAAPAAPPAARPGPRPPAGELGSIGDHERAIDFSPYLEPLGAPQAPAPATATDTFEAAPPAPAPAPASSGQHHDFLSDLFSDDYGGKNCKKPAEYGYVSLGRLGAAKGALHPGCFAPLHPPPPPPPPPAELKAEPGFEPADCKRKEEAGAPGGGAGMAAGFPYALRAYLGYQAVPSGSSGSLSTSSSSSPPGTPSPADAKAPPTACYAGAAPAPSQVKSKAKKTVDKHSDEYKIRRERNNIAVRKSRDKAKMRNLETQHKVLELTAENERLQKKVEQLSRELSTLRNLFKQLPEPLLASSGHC
Aryl hydrocarbon receptor (Homo sapiens), sequence (P35869 whole entry, looked up): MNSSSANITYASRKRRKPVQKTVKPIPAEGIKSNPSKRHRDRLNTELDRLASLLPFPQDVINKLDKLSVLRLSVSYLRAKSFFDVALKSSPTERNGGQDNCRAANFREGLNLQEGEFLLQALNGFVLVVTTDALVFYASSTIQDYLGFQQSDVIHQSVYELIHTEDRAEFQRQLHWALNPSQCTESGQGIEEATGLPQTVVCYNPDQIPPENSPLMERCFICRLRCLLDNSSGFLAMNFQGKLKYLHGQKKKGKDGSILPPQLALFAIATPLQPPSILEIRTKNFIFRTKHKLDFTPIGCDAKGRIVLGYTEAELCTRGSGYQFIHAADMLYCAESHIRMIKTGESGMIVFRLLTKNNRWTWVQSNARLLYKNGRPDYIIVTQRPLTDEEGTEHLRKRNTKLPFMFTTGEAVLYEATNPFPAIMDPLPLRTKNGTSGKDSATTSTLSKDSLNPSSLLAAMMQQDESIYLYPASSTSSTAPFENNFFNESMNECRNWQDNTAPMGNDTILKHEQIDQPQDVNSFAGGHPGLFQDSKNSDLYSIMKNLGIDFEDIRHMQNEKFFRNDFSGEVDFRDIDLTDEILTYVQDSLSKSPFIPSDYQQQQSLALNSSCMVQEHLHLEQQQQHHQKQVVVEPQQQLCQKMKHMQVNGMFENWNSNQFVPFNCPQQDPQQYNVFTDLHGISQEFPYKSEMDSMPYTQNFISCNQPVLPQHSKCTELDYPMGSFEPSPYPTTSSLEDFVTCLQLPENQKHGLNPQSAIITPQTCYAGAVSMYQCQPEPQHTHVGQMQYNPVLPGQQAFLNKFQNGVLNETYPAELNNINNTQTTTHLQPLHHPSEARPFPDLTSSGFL
Transcription factor E2F1 (Homo sapiens), sequence (Q01094 whole entry, looked up): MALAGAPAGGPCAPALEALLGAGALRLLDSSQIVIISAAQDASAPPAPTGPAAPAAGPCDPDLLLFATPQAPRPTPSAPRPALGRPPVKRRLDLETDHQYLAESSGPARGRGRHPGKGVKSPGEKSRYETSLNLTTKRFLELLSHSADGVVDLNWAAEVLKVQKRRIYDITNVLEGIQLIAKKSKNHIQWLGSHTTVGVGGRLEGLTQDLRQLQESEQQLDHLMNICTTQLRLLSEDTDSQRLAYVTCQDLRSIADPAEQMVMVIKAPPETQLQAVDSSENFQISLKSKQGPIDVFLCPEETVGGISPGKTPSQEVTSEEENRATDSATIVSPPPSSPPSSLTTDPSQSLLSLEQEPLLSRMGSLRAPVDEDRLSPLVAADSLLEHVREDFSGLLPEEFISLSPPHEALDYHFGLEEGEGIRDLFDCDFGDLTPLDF

Turning to `CC(=O)OC1CC(C)OC(C)O1` (stereo unspecified), the outcome in assay [1], in [2], in assay [3], in [4], in assay [5] and in assay [6] was inactive. For the same compound, the outcome in assay [7], in assay [8], in [9] and in [10] was inactive.

By AC50 is commonly meant the concentration at which the activity in the assay is half-maximal. In the case of `O=C(N[C@@H](c1ccccc1)[C@@H]1CCCCN1)c1cccc(C(F)(F)F)c1Cl`, the AC50 in [1] was 25.4 µM (active); in assay [3], 12.1 µM (active); in assay [6] it was 9.01 µM (active); in assay [7] it was 33 µM (active). Also, the result in assay [2], in assay [4], in [5], in assay [8], in assay [9] and in assay [10] was inactive.

Regarding `Cc1c(C)c2c(c(C)c1O)CCC(C)(COc1ccc(CC3SC(=O)NC3=O)cc1)O2` (stereo unspecified), the compound was called inactive in assay [1], in assay [2], in assay [3], in [5], in assay [7] and in [8]. Further, the compound was called inactive in assay [9]. The AC50 is 6.81 µM (active) in assay [4] and 9.14 µM (active) in assay [6].

On to `Cc1ccc(-c2cc(C(F)(F)F)nn2-c2ccc(S(N)(=O)=O)cc2)cc1`, for which the outcome in [1], in [2], in assay [3], in assay [5], in assay [6] and in assay [7] was inactive. In addition, the result in assay [8], in assay [9] and in assay [10] was inactive. In assay [4], the half-maximal activity concentration (AC50) is 14.4 µM (active).

On to `CC(=O)O`, for which the compound was called inactive in assay [1], in assay [2], in [3], in assay [4], in assay [5] and in assay [6]. For the same compound, the compound was called inactive in assay [7], in assay [8] and in [9].

Take `O=NO`: the compound was classed as inactive in assay [1], in [2], in assay [3], in assay [4], in [5] and in [6]. Moreover, the outcome in assay [7], in assay [8], in assay [9] and in [10] was inactive.

In the case of `C#CC(O)C(CC)CCCC` (stereo unspecified), the compound was called inactive in assay [1], in assay [3], in assay [5], in [8] and in assay [9]. The concentration at half-maximal activity (AC50) in [2] was 128 µM (active); in assay [4], 161 µM (active); in [6], 100 µM (active); in assay [7], 163 µM (active).

For the compound `CCCC[C@H]1CN(CC2CCOCC2)C(=O)OC12CCN(C1(C)CCN(C(=O)c3c(C)ncnc3C)CC1)CC2`, the compound was called inactive in [1], in [2], in assay [3], in [4], in assay [5] and in assay [6]. Moreover, the compound was called inactive in [7], in assay [8], in assay [9] and in assay [10].

For `CC(=O)S[C@H](C(=O)N[C@H]1Cc2ccccc2[C@H]2CCC[C@@H](C(=O)O)N2C1=O)C(C)C`, the outcome in assay [1], in assay [2], in assay [3], in assay [4], in [5] and in assay [6] was inactive. Besides, the compound was classed as inactive in assay [7], in [8] and in [9].

On to `CCCCCCC(CCCCCCCCCCC(=O)OCC(COC(C)=O)OC(C)=O)OC(C)=O` (stereo unspecified), for which the call in assay [1], in assay [2], in [4], in assay [5], in assay [6] and in [7] was inactive. The call in [8] and in [9] was inactive. Moreover, the AC50 in assay [3] was 35.6 µM (active).

For the compound `COc1ccc(OC(F)(F)F)cc1CN[C@H]1CCCN[C@H]1c1ccccc1`, the compound was called inactive in assay [1], in assay [2], in assay [3], in assay [4], in assay [5] and in [6]. The result in [8] and in assay [9] was inactive.

As for `CO[C@@H]1COCC[C@@H]1N[C@@H]1CC[C@@](C(=O)N2CCc3ncc(C(F)(F)F)cc3C2)(C(C)C)C1`, the call in assay [1], in [2], in assay [3], in assay [4], in assay [5] and in [6] was inactive. Further, the compound was classed as inactive in assay [7], in assay [8], in [9] and in assay [10].

Consider `CCCCCCCCCC[N+](C)(C)[O-]`, for which the compound was classed as inactive in [1], in [2], in [3], in assay [4], in assay [5] and in assay [6]. Besides, the compound was classed as inactive in assay [7], in assay [8], in assay [9] and in [10].

As to `O=C1c2c(O)cccc2Cc2cccc(O)c21`, the result in assay [1], in assay [2], in assay [3], in assay [4], in assay [6] and in assay [8] was inactive. Also, in assay [9], the outcome was inactive. The AC50 in assay [5] was 61.7 µM (active).

`CCOCCOCCO`: the compound was classed as inactive in assay [1], in assay [2], in assay [3], in [4], in assay [5] and in assay [6]. Also, the outcome in assay [8], in [9] and in assay [10] was inactive.

For the compound `Nc1nc(=S)c2[nH]cnc2[nH]1`, the outcome in assay [1], in assay [4], in assay [8] and in [9] was inactive. Moreover, the AC50 was 100 µM (active) in assay [2], 19 µM (active) in [3], 66.3 µM (active) in assay [5] and 12 µM (active) in [6].

Regarding `C/C=C/C=C/C(=O)O`, the result in [1], in assay [2], in assay [3], in [4], in [5] and in [6] was inactive. Besides, the call in assay [8] and in assay [9] was inactive.

For `NC=O`, the compound was called inactive in assay [1], in [2], in assay [3], in [4], in [5] and in assay [6]. In addition, the call in assay [8] and in assay [9] was inactive.

As for `Cc1cc(SC2=C(O)C[C@@](CCc3ccc(N)cc3)(C(C)C)OC2=O)c(C(C)(C)C)cc1CO`, the compound was called inactive in assay [1], in assay [2], in assay [3], in assay [4], in [5] and in assay [6]. For the same compound, the result in assay [8] and in assay [9] was inactive.

For the compound `CC(=O)OCC(COC(C)=O)OC(C)=O`, the call in [1], in assay [2], in assay [3], in assay [4], in assay [5] and in [6] was inactive. The call in [8], in assay [9] and in assay [10] was inactive.

`OCC(CO)n1cnc(-c2ccc(F)cc2)c1-c1ccnc(Oc2ccccc2)n1`: the outcome in assay [1], in [2], in [3], in assay [4], in assay [5] and in [6] was inactive. The result in assay [7], in assay [8], in [9] and in assay [10] was inactive.
